Consider 25 compounds from PubChem BioAssay (Tox21).

Results filed as inconclusive are left out. Calls of active or inactive are those of the source. The call rests on the fitted dose curve.
On the % scale 0 is the no-effect control and ±100 the full control effect.

This experiment can be described thus: qHTS assay to identify small molecule agonists of the progesterone receptor (PR) signaling pathway - cell viability counter screen (AID 1346799). Further: nearly all actives have a fitted effect of over 45% in size. Conditions: PR-UAS-bla HEK293T viability, CellTiter-Glo luminescence, 16 h; series mostly up to 92.4 µM; activity change, negative = cytotoxicity: at the top concentration. Summed up: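 Using the same plates as the PR reporter screen, HEK293T PR-UAS-bla cells received compounds for 16 hr at 37C and were then lysed with CellTiter-Glo; luminescence was read 30 min later at room temperature.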
In the case of `Oc1ccc(C2CNCCc3c2cc(O)c(O)c3Cl)cc1` (stereo not given), the “activity change, negative = cytotoxicity” value is 5.52% [at 42.5 µM] (inactive).
On the same count and under the same terms, to `CCOC(C)(C)C` belongs -7.6% (inactive); to `CC(=O)Nc1c(I)cc(I)c(C(=O)O)c1I`, 3.62% [at 42.5 µM] (inactive).
Same read-out and setting: to `N=C(N)c1ccccc1` belongs -8.21% (inactive); to `NS(=O)(=O)c1ccc(C(=O)O)cc1`, -18.5% [at 42.5 µM] (inactive).
The same measure, in the same setting: with `CC(NC(CCc1ccccc1)C(=O)O)C(=O)N1C(=O)N(C)CC1C(=O)O` (stereo not given) the figure was -0.834% [at 42.5 µM] (inactive).
Take `COCCc1ccc(OCC(O)CNC(C)C)cc1` (stereo not given): the Potency result was “inactive”.
For the compound `CCOC(=O)c1cccc(N)c1`, the “activity change, negative = cytotoxicity” value is 10.8% [at 42.5 µM] (inactive).
On to `CCN(CC)CCOCCOC(=O)C1(c2ccccc2)CCCC1`, for which the “activity change, negative = cytotoxicity” value is -38.4% [at 42.5 µM] (inactive).
Still for that read-out and setting: to `CCCN(CCC)CCc1cccc2c1CC(=O)N2` belongs -5% [at 42.5 µM] (inactive); to `NC(=O)c1cn(Cc2c(F)cccc2F)nn1`, 0.0471% [at 42.5 µM] (inactive).
The same measure, in the same setting: to `CC(C)CNCC(C)C` belongs 17.5% (inactive).
As to `O=c1n(CCO)c(=O)n(CCO)c(=O)n1CCO`, the Potency result was “inactive”.
Consider `COc1c(N2C[C@@H]3CCCN[C@@H]3C2)c(F)cc2c(=O)c(C(=O)O)cn(C3CC3)c12`, for which the “activity change, negative = cytotoxicity” value is 3.46% [at 42.5 µM] (inactive).
Same read-out and setting: with `CO[C@]12C[C@@H](COC(=O)c3cncc(Br)c3)CN(C)[C@@H]1Cc1cn(C)c3cccc2c13` the figure was -25% [at 42.5 µM] (inactive); with `COc1ccc(CCN(C)CCCC(C#N)(c2cc(OC)c(OC)c(OC)c2)C(C)C)cc1OC` (stereo not given), -14.6% [at 42.5 µM] (inactive); with `NC(=O)Nc1ccccc1`, 11.9% (inactive).
Same read-out and setting: with `N=c1nc(N2CCCCC2)cc(N)n1O` the figure was -0.581% [at 42.5 µM] (inactive); with `CCC(C)S` (stereo not given), 1.88% [at 3.27 µM] (inactive); with `CCN1CCC[C@H]1CNC(=O)c1c(O)c(Cl)cc(Cl)c1OC`, 2.43% [at 42.5 µM] (inactive).
Take `CCc1cccc2c(CCO)c[nH]c12`: the “activity change, negative = cytotoxicity” value is -2.92% [at 42.5 µM] (inactive).
Still for that read-out and setting: with `NS(=O)(=O)c1cc2c(cc1Cl)NC(C1CC3C=CC1C3)NS2(=O)=O` (stereo not given) the figure was 3.89% [at 42.5 µM] (inactive); with `O=C(O)CCCc1ccccc1`, -3.78% [at 42.5 µM] (inactive); with `Cn1cc(S(C)=O)c(=O)c2ccc(F)cc21` (stereo not given), -1.78% [at 42.5 µM] (inactive).
Same read-out and setting: to `CC(=O)OCC(CCn1cnc2cnc(N)nc21)COC(C)=O` belongs 4.22% [at 42.5 µM] (inactive).
